# Source: PubChem BioAssay AID687009 (National Center for Advancing Translational Sciences (NCATS), 2013)
# Records with an inconclusive call do not appear. Active and inactive are the calls of the source. The call rests on the fitted dose curve; in most records, active means well fitted curve in the direction sought with a large enough effect; inconclusive means small, poorly fitted or top-dose-only effect, or another doubt; inactive means no such curve, though single readings can be large or run the other way.
# Target: Lysine-specific histone demethylase 1A (Homo sapiens) (UniProt O60341)
# Assay: qHTS Assay for Inhibitors of Human Jumonji Domain Containing 2E (JMJD2E): Counterscreen with LSD1
# Conditions: Amplex Red/HRP fluorescence; series mostly up to 57.1 µM; activity, negative = inhibition: at the top concentration
# Source text: The fine interplay among methylation states of several lysine residues on the tails of histone proteins is a major determinant of the transcriptional state of the associated DNA coding regions and is commonly referred to as the histone code. Histone lysine demethylases catalyze the removal of methyl groups from methylated lysine sidechains on histones H3 and H4, thus antagonizing the reactions catalyzed by histone lysine methyltransferases. […] In search for novel inhibitors of JMJD2E demethylase, a member of the largest set of histone demethylases belonging to the Fe(II) and 2-oxoglutarate oxygenase (2OG) superfamily, we performed a quantitative high-throughput screen (Inglese 2006) by using an assay which utilizes a trimethylated peptide substrate corresponding to a fragment of histone H3 (sequence ARKme3STGGK) with detection of the formaldehyde co-product in real time by a formaldehyde dehydrogenase (FDH) coupled reaction. FDH catalyzes oxidation of formaldehyde to formic acid with the concomitant reduction of the non-fluorescent beta-nicotinamide adenine dinucleotide hydrate (NAD+) cofactor to the fluorescent NADH co-product. Compounds that were validated hits were screened against the histone LSD1 histone demethylase. […] NIH Chemical Genomics Center [NCGC] NIH Molecular Libraries Probe Centers Network [MLPCN] MLPCN Grant: MH084681 Assay Submitter (PI): Udo Oppermann, Structural Genomics Consortium, University of Oxford
# The assay was performed in a buffer containing 10 mM HEPES, Na pH 7.5, 5 mM MgCl2, 50 mM KCl, 0.01% Nonidet P-40, and 0.1% BSA. LSD1 was sourced from BPS Bioscience (Cat. No. 50100, San Diego, CA) and the substrate peptide was synthesized and purified by Tufts University Core Facilities (Boston, MA). Reagents (3 microL) containing either buffer-only (inhibited control) or LSD1 (120 nM) were dispensed into a 1,536-well Aurora black solid bottom cycloolefin plate (see Table 1 for protocol steps). Compounds (23 nL) were transferred via Kalypsys pintool equipped with a 1,536-pin array. The plate was incubated for 10 min at room temperature, followed by the addition of 1 microL 4 X substrate (10 mM HEPES, pH 7.5, 8 U/mL HRP, 800 µM Amplex Red, and 200 microM H3K4Me2 peptide [Sequence H-ARTXQTARKSTGGKAPRKQLA-NH2, where X = Nepsilon,Nepsilon-dimethyl-L-lysine]) to start the reaction. The plate was then centrifuged at 1,000 rpm for 15 seconds, and the fluorescence intensity was recorded on a ViewLux High-throughput CCD imager (Perkin-Elmer) using standard TAMRA optics (525 nm excitation and 598 nm emission). The plate was then incubated for 30 min at room temperature, and a second read on the ViewLux was performed. The fluorescence intensity difference over the 30 min was used to calculate the respective reaction rate for each well.
Compound,"activity, negative = inhibition",Potency
CN(C)CCCNC(=O)c1ccc(-c2cnc3c(O)ccc(C(=O)O)c3c2)cc1,-17.5% (inactive),–
NC(=O)c1ccnc2c(O)cccc12,-17.5% (inactive),–
O=C(O)c1ccc(O)c2ncc(-c3cccc(N4CCOCC4)c3)cc12,-17.8% (inactive),–
O=C(O)c1ccnc2c(O)cccc12,-19% (inactive),–
O=C(O)c1ccc(O)c2ncc(C3CCNCC3)cc12,-15% (inactive),–
O=C(O)c1ccc(O)c2ncccc12,-17% (inactive),–
O=C(O)c1ccc(O)c2ncc(-c3ccc(C(=O)N4CCNCC4)cc3)cc12,-16.8% (inactive),–
CN1CCN(C(=O)c2ccc(-c3cnc4c(O)ccc(C(=O)O)c4c3)cc2)CC1,-15.6% (inactive),–
O=C(O)c1ccc(O)c2ncc(-c3ccc(N4CCOCC4)cc3)cc12,-20.2% (inactive),–
CN(C)CCCN1CCCN(C(=O)c2cccc(-c3cc(O)c4ncccc4c3)c2)C1,–,10.8 µM (active)
